Screening data (PubChem BioAssay)
ELG1 genotox – induces genotoxicity in HEK293T cells with luciferase-tagged ELG1 | HEK293T ELG1-luciferase reporter, luminescence, 16 h | Potency, µM (highest dose often 46 µM), most hits filed as activators | actives 1.3% (n = 330,000) | AID 504466; note: nearly all actives have a fitted effect of over 60% in size
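Screening used a luciferase reporter fused to human ELG1 in HEK293T cells. Luminescence was read on a CCD plate imager after 16 hr exposure and 30 min ONE-Glo incubation.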
Rab9 promoter act – Rab9 promoter activation; Huh7 Rab9 promoter-luciferase reporter, luminescence, 24 h; Potency, µM (series often up to 9.22 µM), usual class: activators; actives 2.8% (n = 320,000); note: nearly all actives have a fitted effect of over 60% in size
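Rab9 promoter-driven luciferase in stably transfected Huh7 cells; 1500 cells/well rested 2 h, exposed to compound in DMSO for 24 h at 37 °C, 5% CO2. Luminescence read 10 min after adding luciferase reagent at ambient temperature.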
NPC1 promoter act – activators of NPC1 promoter; Huh7 NPC1 promoter luciferase reporter, 24 h; Potency, µM (titrated, usually from 9.22 µM), hits mostly activators; actives 2.4% (n = 320,000); note: nearly all actives have a fitted effect of over 60% in size
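Stable NPC1-promoter luciferase Huh7 line; cpd (DMSO) 24 h, 37 °C, 5% CO2; Amplite luciferase reagent 10 min RT; luminescence readout. qHTS format.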
FLuc modulator – counter-screen for miR-21 project: firefly luciferase inhibitors or activators; P08659; purified FLuc, Km substrates, luminescence inhibition; Potency, µM (titrated, usually from 57.5 µM), actives largely listed as inhibitors; actives 6.9% (n = 360,000); AID 588342; note: nearly all actives have a fitted effect of over 55% in size
Target sequence (P08659 whole entry, looked up): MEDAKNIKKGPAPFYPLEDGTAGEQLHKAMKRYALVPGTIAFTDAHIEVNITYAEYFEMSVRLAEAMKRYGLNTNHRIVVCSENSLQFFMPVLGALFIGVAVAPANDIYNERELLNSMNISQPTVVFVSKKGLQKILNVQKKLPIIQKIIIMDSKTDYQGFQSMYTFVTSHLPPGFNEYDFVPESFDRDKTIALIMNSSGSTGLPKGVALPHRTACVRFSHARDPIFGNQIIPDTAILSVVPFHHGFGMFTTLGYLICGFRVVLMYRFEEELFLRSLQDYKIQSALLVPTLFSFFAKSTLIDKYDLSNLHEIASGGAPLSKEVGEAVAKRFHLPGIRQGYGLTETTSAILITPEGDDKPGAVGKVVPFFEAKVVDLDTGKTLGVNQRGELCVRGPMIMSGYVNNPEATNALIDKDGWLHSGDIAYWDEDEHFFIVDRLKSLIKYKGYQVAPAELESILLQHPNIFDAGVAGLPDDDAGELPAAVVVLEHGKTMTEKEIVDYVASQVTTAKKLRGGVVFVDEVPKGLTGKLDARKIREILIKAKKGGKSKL
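Purified P. pyralis luciferase, 10 nM final, with Km-level 10 uM D-luciferin and 10 uM ATP in 50 mM Tris acetate pH 7.5, 10 mM Mg acetate, 0.01% Tween-20, 0.05% BSA; 6-point qHTS titration about 60 µM downward; luminescence read.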
SMN2 splice enh – increases expression of the SMN2 splice variant; HEK293 SMN2-luciferase splicing reporter, luminescence, 30-36 h; Potency, µM (highest dose often 46.1 µM), usual class: activators; AID 1458; actives 2.8% (n = 210,000); note: nearly all actives have a fitted effect of over 55% in size
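qHTS luciferase splicing reporter: luminescence rises when SMN2 exon 7 is included in transfected HEK293 cells. Compound exposure lasted 30-36 h at 37C, with 4.5 mM final sodium butyrate as control, followed by a ONE-Glo read.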
KinaseGlo FLuc – counter-screen: inhibitors of Kinase-Glo firefly luciferase | Q27757 | actives 0.28% (n = 200,000) | Kinase-Glo luciferase, ATP luminescence, 8 min | Potency, µM (series often up to 38.3 µM), actives largely listed as inhibitors; note: nearly all actives have a fitted effect of over 60% in size
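Compounds were added to a substrate mix at pH 7.2 (50 mM imidazole, 10 uM ATP, within the enzyme's linear range), followed by Kinase-Glo detection reagent; luminescence was measured after 8 minutes at ambient temperature.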
Numbers stand for hits; n = inactive; u = inconclusive; x = no result given; [ ] = dose if it differs, or a comment. Shown are actives, neighbours in structure and some others; about 7.5% of the full set was active somewhere. Calls come from the whole dose curve; as a rule, active = well fitted curve in the direction sought with a large enough effect; inconclusive = small, poorly fitted or top-dose-only effect, or another doubt; inactive = no such curve, though single readings can be large; an effect the other way counts as inactive or inconclusive.

SMILES	ELG1 genotox	Rab9 promoter act	NPC1 promoter act	FLuc modulator	SMN2 splice enh	KinaseGlo FLuc
Cc1cc(C)c(S(=O)(=O)NCc2csc(-c3ccccc3)n2)c(C)c1	x	x	x	n	n	x
O=C(/C=C/c1ccc(-c2ccc(F)cc2)o1)N1CCCC1	u	3.16µM	2.82µM	13.5µM	x	x
CCCCN(C(=O)CSc1n[nH]c(-c2ccc(C)cc2)n1)c1c(N)n(CCCC)c(=O)[nH]c1=O	u	n	n	8.5µM	x	x
CC1CCN(C(=O)c2cc(-c3cccc(Cl)c3)on2)CC1	x	x	x	23.9µM	u	x
COCc1cc(=O)n2[nH]c(C)cc2n1	n	n	n	n	n	n
CCOc1ccc(C(=O)Nc2onc3c2CCCC3)cc1	x	x	x	0.3µM	2.8µM	x
O=C(NCCCN1CCOCC1)c1sc2cc([N+](=O)[O-])ccc2c1Cl	n	n	n	u	n	n
O=S1(=O)CCN2C(=N1)Sc1c2ccc2c1CCCC2	u	n	n	15.1µM	n	n
Cc1ccc(Cn2c(=O)n(CCCCC(=O)NCCc3ccc(Cl)cc3)c(=O)c3ccccc32)cc1	x	x	x	n	n	x
COc1ccc(-c2cc(C)nc(SCc3cccc(C(=O)O)c3)n2)cc1	n	n	n	u	n	n
CC1CCCN(C(=O)COC(=O)c2n[nH]c3ccccc23)C1 (stereo unspecified)	23µM	u	u	17µM	n	n
Fc1ccc(Nc2ncnc3c2nc2n3CCCCC2)c(F)c1	x	x	x	21µM	x	x
Cc1ccc2c(c1)N(CC(=O)NCCC1=CCCCC1)C(=O)c1cccnc1O2	n	n	n	n	x	x
COc1ccccc1NC(=O)C1=C(C)Nc2c(C(=O)Nc3ccc(F)cc3)cnn2C1c1ccc(Cl)cc1 (stereo unspecified)	x	x	x	n	x	x
Cc1ccc(Cc2nc(-c3ccncc3)no2)cc1	n	n	n	n	n	n
CC(=O)c1c(C)[nH]c(C(=O)OCCOc2ccccc2)c1C	u	0.32µM	0.32µM	0.54µM	n	n
Cc1ccc(C(=O)O/N=C2\CCS(=O)(=O)c3sccc32)cc1	n	n	n	0.477µM	n	n
Cc1cc(C)cc(NC(=O)C(CC(C)C)NC(=O)C2CCCCC2)c1 (stereo unspecified)	x	x	x	n	n	x
Oc1ccc(Cl)cc1/C=C/c1ccc2cccc(O)c2n1	u	n	n	21.3µM	n	n
Cc1ccc(NC(=O)c2ccc(F)c(S(=O)(=O)NCCc3ccccc3)c2)cc1F	x	x	x	n	x	x
Cc1cc(/C=N\O)c(C)n1-c1ccncc1	n	n	n	n	n	n
Cc1nn(-c2ccccc2)c(Cl)c1/C=N/NC(N)=O	u	n	n	u	x	x
O=C(Nc1ccccc1)c1ccc(C(=O)Nc2ccccc2)nc1	u	2µM	u	n	n	n
Cc1csc2c(N3CCCCC3)ncnc12	n	n	u	13.5µM	x	x
Cc1cc(C)nc(NC(=O)/C=C/c2ccccc2Cl)c1	u	u	u	3µM	13µM	n
SMILES	ELG1 genotox	Rab9 promoter act	NPC1 promoter act	FLuc modulator	SMN2 splice enh	KinaseGlo FLuc
COC(=O)C1=C(O)/C(=C\c2ccc(CNC(=O)C(=O)Nc3ccc(C)cc3)o2)N=C1C	n	n	n	6.7µM	n	n
O=C(O)CSc1ccc(NC(=O)Nc2ccccc2F)cc1	n	n	n	12µM	x	x
CCN(CC)C(=O)CSc1nc(-c2ccccc2)cc(-c2ccc(OC)cc2)c1C#N	x	x	x	16.9µM	n	x
O=C(N/N=C/c1cccc2ccccc12)c1cc2ccccc2o1	n	n	n	u	x	x
COc1ccc(CNC(=O)COC(=O)CCCOc2ccc(Cl)cc2Cl)cc1OC	n	n	n	17µM	n	n
COc1ccc(OC)c(NC(=O)C2Cc3ccccc3CN2S(=O)(=O)c2ccc(F)cc2)c1 (stereo unspecified)	x	x	x	n	n	x
O=C(Nc1ccc(Br)cc1F)c1ccc2c(c1)OCCO2	u	0.126µM	0.282µM	0.536µM	x	x
Cn1cccc1-c1nc2ccc(NC(=O)c3ccccc3)cc2[nH]1	u	n	n	15µM	n	n
COc1ccc(NC2CCCN(C(=O)CCc3ccncc3)C2)cc1OC (stereo unspecified)	n	n	n	n	x	x
Cc1ccc(C(=O)O/N=C(\N)c2ccccn2)cc1	u	1.12µM	0.501µM	0.0239µM	x	x
COc1ccc(NC(=O)CCC(=O)N/N=C/c2cn(C)nc2C)cc1	n	n	n	n	x	x
COC(=O)c1ccc(NC(=O)c2ccc(C)cc2)o1	n	n	n	19µM	n	n
N/C(=N\OC(=O)CCCc1ccccc1)c1ccccn1	n	n	n	2.1µM	n	n
CCOC(=O)c1c(C)oc2c1c1c(c3ccccc32)OCN(Cc2cccnc2)C1	14.6µM	n	n	26.9µM	n	n
Cc1ccccc1-c1nnc(-c2ccc(Br)cc2)o1	9.2µM	u	u	u	u	n
CCOC(=O)c1ccc(N2C(=O)C(CC(N)=O)N(CCc3ccc(OC)c(OC)c3)C2=S)cc1 (stereo unspecified)	n	n	n	n	n	n
O=C(Oc1ccc(/C=N/NC(=O)c2ccccc2O)cc1)c1ccccc1	u	n	n	u	n	n
COC(=O)CSc1nc2ccc(NC(=O)c3ccccc3C(=O)N3CCOCC3)cc2s1	n	n	n	n	x	x
O=C(Nc1nnc(-c2ccccc2Cl)o1)c1ccco1	u	n	n	6µM	u	n
CC(C)Cc1cc(C(=O)NCc2cccnc2)no1	n	n	n	n	n	n
O=C(NCc1ccccn1)c1cc(-c2ccccc2)nc2ccccc12	n	n	n	17µM	n	n
O=C(O)c1cccc(NC(=O)c2ccc(COc3ccc(Cl)cc3)cc2)c1	n	3.2µM	u	6µM	x	x
COc1ccc(NC(=O)C2CCN(S(=O)(=O)c3cccc(-c4noc(C)n4)c3)CC2)cc1OC	x	x	x	n	x	x
COc1cc(C(=O)Nc2nc(N)n(-c3ccccc3)n2)cc(OC)c1OC	n	n	n	n	u	n
CCn1c(C)nnc1SCC(=O)Nc1ccc(N2CCOCC2)cc1	n	n	n	u	x	x
SMILES	ELG1 genotox	Rab9 promoter act	NPC1 promoter act	FLuc modulator	SMN2 splice enh	KinaseGlo FLuc
COc1ccc(NCc2c(O)ccc3ccccc23)cc1	x	x	x	x	n[9.22 µM]	n[7.66 µM]
CS(=O)(=O)c1ccc2nc(NC(=O)CCNC(=O)c3ccc(Cl)cc3)sc2c1	n	n	n	n	x	x
O=C(c1ccc(-c2ccc([N+](=O)[O-])cc2)o1)N1CCCCCCC1	n	u	u	11µM	x	x
Cc1ccccc1NC(=O)/C(C#N)=C/c1ccc(-c2ccc(Cl)c(C(=O)O)c2)o1	n	3.16µM	2.82µM	19µM	x	x
O=C(Nc1ccc(Cl)cc1)Nc1ccc2c(c1)N1CCN=C1S2	n	n	n	8.5µM	n	n
Cc1ccsc1/C=C/C(=O)O	n	n	n	n	n	n
